Results filed as inconclusive are left out. Unless noted, the call rests on the fitted dose curve; in most records, active means well fitted curve in either direction with a large enough effect (not every such curve was filed as active); inconclusive means small, poorly fitted or top-dose-only effect, or another doubt; inactive means flat fitted curve, though single readings scatter.
Assays:
[1] = AP1 Signaling Pathway (AID 357); details: ME-180 AP-1-bla reporter, EGF-induced, beta-lactamase ratio, 5 h; at 17.2 µM (top of the series) unless noted;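 further: ME-180 reporter cells stimulated with EGF at its EC50 level; on the % scale 0 is the no-effect control and ±100 the full control effect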
Summary of the method: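 Modulation of EGF-driven AP-1 transcription was assessed with a beta-lactamase reporter in ME-180 cells. Compound and EC50 EGF were co-incubated 5 hours at 37 °C before 2.5-hour CCF4 loading at room temperature and dual-emission reading.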

[2] = NFAT Signaling Pathway (AID 444); details: Jurkat NFAT-bla M1, carbachol, beta-lactamase ratio, 5 h; at 17.2 µM (top of the series) unless noted;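 further: carbachol stimulus at about its EC50 of 1 µM final; on the % scale 0 is the no-effect control and ±100 the full control effect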
Summary of the method: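 Jurkat cells carrying an NFAT-driven β-lactamase reporter and co-transfected muscarinic M1 receptor were treated with compound plus carbachol (1 uM final, an EC50 level) for 5 h at 37 °C. CCF4 loading followed for 1 h at RT; 460/530 nm ratio gave %activity.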

[3] = Stat Signaling Pathway (AID 446); details: ME-180 (cervical carcinoma) SIE beta-lactamase reporter, IL-6 stimulated, 5 h; at 17.2 µM (top of the series) unless noted;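 further: ME-180 cervical cancer cells given 40 pM IL-6 alongside compound; SIE-controlled beta-lactamase reporter measured as 460/530 nm FRET emission ratio; on the % scale 0 is the no-effect control and ±100 the full control effect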
Summary of the method: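 Normalization used AC90 stimulation (300 pM IL-6) and AC90 inhibition (125 nM pan-JAK inhibitor at 40 pM IL-6). The underlying signal is SIE-driven beta-lactamase in ME-180 cells after 5 h IL-6 exposure with compound.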

[4] = target: Glucocorticoid receptor (Homo sapiens) (UniProt P04150); assay: GR-GFP Redistribution (AID 450;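 active means compounds whose dose series gives a full or clear partial fitted curve of increased nuclear translocation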; further: potency means the concentration at half of the fitted maximal effect)
Sequence of Glucocorticoid receptor (Homo sapiens) (P04150 whole entry, looked up): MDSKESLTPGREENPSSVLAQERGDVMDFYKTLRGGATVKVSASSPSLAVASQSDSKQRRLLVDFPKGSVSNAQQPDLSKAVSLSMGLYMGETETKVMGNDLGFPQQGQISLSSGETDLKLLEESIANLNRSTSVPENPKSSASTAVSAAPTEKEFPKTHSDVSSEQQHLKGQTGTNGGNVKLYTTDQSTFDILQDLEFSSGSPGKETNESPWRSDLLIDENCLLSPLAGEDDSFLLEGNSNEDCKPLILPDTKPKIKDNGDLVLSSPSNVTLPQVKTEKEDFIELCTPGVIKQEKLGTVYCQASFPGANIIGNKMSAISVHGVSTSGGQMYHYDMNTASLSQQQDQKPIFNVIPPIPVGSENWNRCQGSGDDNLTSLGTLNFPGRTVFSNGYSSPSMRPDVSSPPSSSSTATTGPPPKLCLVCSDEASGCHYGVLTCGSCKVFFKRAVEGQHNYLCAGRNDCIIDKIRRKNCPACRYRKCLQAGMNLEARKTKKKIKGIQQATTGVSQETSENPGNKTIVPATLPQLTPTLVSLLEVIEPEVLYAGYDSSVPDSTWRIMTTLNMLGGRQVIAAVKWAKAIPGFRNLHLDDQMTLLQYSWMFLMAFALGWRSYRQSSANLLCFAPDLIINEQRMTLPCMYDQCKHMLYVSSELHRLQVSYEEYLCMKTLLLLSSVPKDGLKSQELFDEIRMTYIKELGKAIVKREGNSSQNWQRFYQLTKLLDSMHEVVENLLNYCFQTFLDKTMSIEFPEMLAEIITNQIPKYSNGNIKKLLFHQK

CNC(=O)C1CC(=O)N(Cc2ccccc2)C(=Nc2ccc(OC)cc2)S1 (stereo unspecified)
inactive: activity change, negative = inhibition [1] -3.9% | activity change, negative = inhibition [2] 4.86% | activity, negative = inhibition [3] -6.63% | Potency [4] > 20.6 µM

CCOc1cc(CN2CCOCC2)cc(C(C)=O)c1
inactive: activity change, negative = inhibition [1] 14.3% | activity change, negative = inhibition [2] -4.27% | activity, negative = inhibition [3] 1.95% | Potency [4] > 20.6 µM

O=C(Cc1ccc(Cl)cc1)Nc1cccc(-c2nnc(-c3ccco3)o2)c1
inactive: activity change, negative = inhibition [1] -5.69% | activity change, negative = inhibition [2] 11.3% | activity, negative = inhibition [3] -1.67% | Potency [4] > 20.6 µM

Cn1nccc1C(=O)Nc1ccccc1C(=O)O
inactive: activity change, negative = inhibition [1] -2.42% | activity change, negative = inhibition [2] 5.13% | activity, negative = inhibition [3] 4.71% | Potency [4] > 20.6 µM

O=C(O)CC(C(=O)N(c1ccccc1)c1ccccc1)N1CCOCC1 (stereo unspecified)
inactive: activity change, negative = inhibition [1] -5.33% | activity change, negative = inhibition [2] -0.593% | activity, negative = inhibition [3] 8.75% | Potency [4] > 20.6 µM

CC(=O)C1=C(O)C(=O)N(c2cccc(C(=O)O)c2)C1c1ccccc1F (stereo unspecified)
inactive: activity change, negative = inhibition [1] -4.91% | activity change, negative = inhibition [2] 3.23% | activity, negative = inhibition [3] 10.6% | Potency [4] > 20.6 µM

O=C(CSc1nnc(-c2ccco2)c(-c2ccco2)n1)Nc1ccccc1
inactive: activity change, negative = inhibition [1] 3.29% | activity change, negative = inhibition [2] -3.07% | activity, negative = inhibition [3] -9.01% | Potency [4] > 20.6 µM

Fc1ccc(OCCOCCNCC2CCCO2)cc1 (stereo unspecified)
inactive: activity change, negative = inhibition [1] 12.2% | activity change, negative = inhibition [2] -14.1% | activity, negative = inhibition [3] 21.6% | Potency [4] > 20.6 µM

COC(=O)c1ccc(C2/C(=C(\O)c3cccc(OC)c3)C(=O)C(=O)N2CCCN2CCOCC2)cc1 (stereo unspecified)
inactive: activity change, negative = inhibition [1] 3.85% | activity change, negative = inhibition [2] -2.61% | activity, negative = inhibition [3] 15.2% | Potency [4] > 20.6 µM

CN1CCN(c2nc(C(N)=O)cc(-c3ccccc3)n2)CC1
inactive: activity change, negative = inhibition [1] -1.1% | activity change, negative = inhibition [2] -3.4% | activity, negative = inhibition [3] 20.9% | Potency [4] > 20.6 µM

CC(=O)Nc1cc2c(cc1Br)OCCO2
inactive: activity change, negative = inhibition [1] 0.764% | activity change, negative = inhibition [2] -0.709% | activity, negative = inhibition [3] -0.829% | Potency [4] > 20.6 µM

O=C(NCc1ccccc1)/C(=N\O)c1ccccc1
inactive: activity change, negative = inhibition [1] -2.22% | activity change, negative = inhibition [2] 12.4% | activity, negative = inhibition [3] 3.38% | Potency [4] > 20.6 µM

C=C(C)CSc1nc(N)c2c3c(sc2n1)CCC3
inactive: activity change, negative = inhibition [1] -27.1% | activity change, negative = inhibition [2] -3.51% | activity, negative = inhibition [3] 4.14% | Potency [4] > 20.6 µM

CN(C)CCCN1C(=O)C(O)=C(C(=O)c2cc3ccccc3o2)C1c1ccccc1 (stereo unspecified)
inactive: activity change, negative = inhibition [1] 8.55% | activity change, negative = inhibition [2] -4.4% | activity, negative = inhibition [3] 1.48% | Potency [4] > 20.6 µM

O=C(O)CC(C(=O)OCC1CCCO1)N1CCOCC1 (stereo unspecified)
inactive: activity change, negative = inhibition [1] 9.13% | activity change, negative = inhibition [2] -2.84% | activity, negative = inhibition [3] -0.575% | Potency [4] > 20.6 µM

CCCCNC(=O)N1CCOCCOCCN(C(=O)NCCCC)CCOCC1
inactive: activity change, negative = inhibition [1] -5.59% | activity change, negative = inhibition [2] 4.17% | activity, negative = inhibition [3] 5.68% | Potency [4] > 20.6 µM

Cc1nc(SC2C=CS(=O)(=O)C2)n[nH]1 (stereo unspecified)
inactive: activity change, negative = inhibition [1] 5.25% | activity change, negative = inhibition [2] 11.6% | activity, negative = inhibition [3] 2.19% | Potency [4] > 20.6 µM

CCCOc1ccc(CSC(CC(=O)O)C(=O)O)cc1 (stereo unspecified)
inactive: activity change, negative = inhibition [1] 4.79% | activity change, negative = inhibition [2] 13.3% | activity, negative = inhibition [3] 6.22% | Potency [4] > 20.6 µM

CC(=O)Nn1cnc2c(c1=O)C1(CCCC1)Cc1ccccc1-2
inactive: activity change, negative = inhibition [1] -8.59% | activity change, negative = inhibition [2] -0.355% | activity, negative = inhibition [3] 10.3% | Potency [4] > 20.6 µM

COc1ccc(Cl)cc1N=Cc1c(O)cc(C)oc1=O
inactive: activity change, negative = inhibition [1] -3.56% | activity change, negative = inhibition [2] -6.83% | activity, negative = inhibition [3] 5.26% | Potency [4] > 20.6 µM

CCN1CCc2c(C#N)c(NCc3ccccc3)nc(N(CC)CC)c2C1
inactive: activity change, negative = inhibition [1] 2.07% | activity change, negative = inhibition [2] 1.29% | activity, negative = inhibition [3] 12.6% | Potency [4] > 20.6 µM

COc1ccc(C2/C(=C(/O)c3ccccc3)C(=O)C(=O)N2c2ncccn2)cc1OC (stereo unspecified)
inactive: activity change, negative = inhibition [1] -3.2% | activity change, negative = inhibition [2] -4.09% | activity, negative = inhibition [3] -0.726% | Potency [4] > 20.6 µM

Cc1csc2nc(CSc3nc4ccccc4o3)cn12
inactive: activity change, negative = inhibition [1] -11.6% | activity change, negative = inhibition [2] -1.77% | activity, negative = inhibition [3] 4.59% | Potency [4] > 20.6 µM

CC12CCC(C(=O)N(CCC#N)CCC#N)(CC1=O)C2(C)C (stereo unspecified)
inactive: activity change, negative = inhibition [1] 10.6% | activity change, negative = inhibition [2] 18.9% | activity, negative = inhibition [3] 6.43% | Potency [4] > 20.6 µM

CN1C(=O)NC(c2ccccc2)C2=C1CN(Cc1ccccc1)C2=O (stereo unspecified)
inactive: activity change, negative = inhibition [1] -1.08% | activity change, negative = inhibition [2] 1.92% | activity, negative = inhibition [3] -9.01% | Potency [4] > 20.6 µM

Cc1nc2sc(C#N)c(N)c2c2c1CCCC2
inactive: activity change, negative = inhibition [1] -15.7% | activity change, negative = inhibition [2] -7.96% | activity, negative = inhibition [3] -6.2% | Potency [4] > 20.6 µM

CCc1[nH]c(=O)c(C#N)c2c1CSC(C)(C)C2
inactive: activity change, negative = inhibition [1] 5.95% | activity change, negative = inhibition [2] 3.33% | activity, negative = inhibition [3] 9.69% | Potency [4] > 20.6 µM

Cc1ccc(N2C(=O)CC(Cn3nc(C)cc3C)C2=O)cc1 (stereo unspecified)
inactive: activity change, negative = inhibition [1] -1.66% | activity change, negative = inhibition [2] 6.84% | activity, negative = inhibition [3] 13.4% | Potency [4] > 20.6 µM

Cc1c2c([n+]3n1CCC3)CC(C)(C)CC2=O
inactive: activity change, negative = inhibition [1] 8.99% | activity change, negative = inhibition [2] -9.27% | activity, negative = inhibition [3] 11.2% | Potency [4] > 20.6 µM

COc1cc(N2C(=O)CSC23C(=O)Nc2ccccc23)cc(OC)c1OC (stereo unspecified)
inactive: activity change, negative = inhibition [1] 14.9% | activity change, negative = inhibition [2] 18.9% | activity, negative = inhibition [3] -2.69% | Potency [4] > 20.6 µM

O=C(CN1CCc2[nH]c3ccccc3c2C1)N1CCCCC1
inactive: activity change, negative = inhibition [1] -7.36% | activity change, negative = inhibition [2] -20.1% | activity, negative = inhibition [3] 4.96% | Potency [4] > 20.6 µM

Cn1c(=O)[nH]c(=O)c2c1nc(Br)n2CCSc1nnnn1-c1ccccc1
inactive: activity change, negative = inhibition [1] -14.1% | activity change, negative = inhibition [2] 1.39% | activity, negative = inhibition [3] -8.23% | Potency [4] > 20.6 µM

N#Cc1c(N)nc(SCC(=O)NCCc2ccccc2)c(C#N)c1-c1cccs1
inactive: activity change, negative = inhibition [1] 0.711% | activity change, negative = inhibition [2] 15.3% | activity, negative = inhibition [3] 5.35% | Potency [4] > 20.6 µM

CC(=O)[C@H]1CC[C@H]2[C@@H]3CCC4=CC(=O)CC[C@]4(C)[C@H]3[C@H](O)C[C@]12C
inactive: activity change, negative = inhibition [1] -0.48% | activity change, negative = inhibition [2] 2.54% | activity, negative = inhibition [3] 2.53% | Potency [4] > 20.6 µM

COC(=O)C(NC(C)=O)(Nc1ccccn1)C(F)(F)F (stereo unspecified)
inactive: activity change, negative = inhibition [1] -1.38% | activity change, negative = inhibition [2] 5.18% | activity, negative = inhibition [3] 0.0282% | Potency [4] > 20.6 µM

Cc1cc(N2C(=O)C(=O)/C(=C(/O)c3ccccc3)C2c2cccs2)no1 (stereo unspecified)
inactive: activity change, negative = inhibition [1] -22.3% | activity change, negative = inhibition [2] 19% | activity, negative = inhibition [3] -21% | Potency [4] > 20.6 µM

Cc1cc(/C(O)=C2\C(=O)C(=O)N(CCN(C)C)C2c2ccncc2)ccc1OCc1ccccc1 (stereo unspecified)
inactive: activity change, negative = inhibition [1] -14.5% | activity change, negative = inhibition [2] 17.3% | activity, negative = inhibition [3] 4.75% | Potency [4] > 20.6 µM

c1ccc(CN2CCN(c3nc(-c4ccccn4)nc4ccccc34)CC2)cc1
inactive: activity change, negative = inhibition [1] 14.9% | activity change, negative = inhibition [2] -29% | activity, negative = inhibition [3] 6.73% | Potency [4] > 20.6 µM

c1ccc(CSc2nnc(SCc3ccccn3)s2)nc1
inactive: activity change, negative = inhibition [1] -9.4% | activity change, negative = inhibition [2] 3.91% | activity, negative = inhibition [3] -4.62% | Potency [4] > 20.6 µM

CC(C)(C)c1ccc(C(=O)C=[N+]=[N-])cc1
inactive: activity change, negative = inhibition [1] 0.479% | activity change, negative = inhibition [2] 1.56% | activity, negative = inhibition [3] 4.94% | Potency [4] > 20.6 µM

CCOC(=O)c1c(C(C#N)C#N)cc(C)nc1C
inactive: activity change, negative = inhibition [1] 9.21% | activity change, negative = inhibition [2] -6.15% | activity, negative = inhibition [3] 1.48% | Potency [4] > 20.6 µM

CCOC(=O)Cn1nc(C)c2ccccc2c1=O
inactive: activity change, negative = inhibition [1] 5.31% | activity change, negative = inhibition [2] 3.38% | activity, negative = inhibition [3] -2.19% | Potency [4] > 20.6 µM

Cc1ccc(N2C(=O)CC3(CC4C=CC3C4)C2=O)cc1 (stereo unspecified)
inactive: activity change, negative = inhibition [1] 28.9% | activity change, negative = inhibition [2] 4.88% | activity, negative = inhibition [3] 14% | Potency [4] > 20.6 µM

CC(=O)NC1(C(F)(F)F)C(=O)Nc2c1c(=O)n(C)c(=O)n2C (stereo unspecified)
inactive: activity change, negative = inhibition [1] 21.1% | activity change, negative = inhibition [2] 7.97% | activity, negative = inhibition [3] 0.854% | Potency [4] > 20.6 µM

Source: PubChem BioAssay (NCATS)
